Measured values: PubChem BioAssay (EPA / NIEHS)
Inconclusive results are not listed. Active and inactive are the calls of the source. The calls were made as follows, unless noted: active = hit-call score of the fitted dose curve at least 0.9, where 1 is the maximum; inactive = score below 0.9.

Tests used:
[1] = target: Estrogen receptor (Homo sapiens) (UniProt P03372); assay: CCTE_Deisenroth_AIME_384WELL_LUC_Active: CCTE's 384-well Estrogen Receptor Transactivation Assay with AIME metabolic competence (ERTA luciferase; metabolism positive), Deisenroth Lab (AID 2284030; active = hit-call score of the fitted dose curve at least 0.9, where 1 is the maximum)
Summary of the method: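 Estrogenic luciferase signal in VM7Luc4E2 cells is measured at 24 hour, after chemicals have been preconditioned 2 hours with PB/BNF-induced rat hepatic S9 in alginate. Gain of signal is fitted relative to 17beta-estradiol, across 0.002 - 200 uM.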

[2] = CCTE_Shafer_MEA_acute_burst_duration_mean: CCTE's Neural Acute Assay for Mean Burst Duration, Shafer Lab (AID 2284014);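 also: hits are decreases in mean burst duration relative to DMSO controls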
Summary of the method: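 Mean burst duration was compared between a 40 min baseline and a 40 min recording in the presence of compound (0.03-40 uM, 37 C), giving percent change per well. Cultures were rat cortical neurons at DIV 13 or 15; wells needed ≥10 active electrodes.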

[3] = CCTE_Shafer_MEA_acute_per_burst_spike_number_mean: CCTE's Neural Acute Assay for Average Number of Spikes Per Burst, Shafer Lab (AID 2284015);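 also: hits are decreases in mean spikes per burst versus baseline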
Summary of the method: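 Percent change in mean spikes per single-electrode burst is compared between a 40 min baseline and a 40 min recording with compound (0.03-40 uM). Cultures were rat cortical neurons on MEA plates at DIV 13 or 15, recorded at 37 C, with DMSO as the negative control.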

[4] = CCTE_Shafer_MEA_acute_interburst_interval_mean: CCTE's Neural Acute Assay for Mean Interburst Interval, Shafer Lab (AID 2284016);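 also: percent change of mean interburst interval versus each well's own pre-dose baseline; curves fitted for decrease in interburst interval relative to DMSO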
Summary of the method: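 Percent change in mean single-electrode interburst interval was calculated per well from 40 min recordings before and after compound (0.03-40 uM). Recordings were made at 37 C on rat cortical cultures at DIV 13 or 15, with spikes detected at 8x rms threshold.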

[5] = CCTE_Shafer_MEA_acute_burst_percentage_std: CCTE's Neural Acute Assay for Standard Deviation of Burst Percentage, Shafer Lab (AID 2284018);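 also: fitted in the negative direction so actives lower burst percentage SD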
Summary of the method: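 Value is percent change from baseline in the across-electrode SD of spikes-in-bursts percentage, wells with >/= 10 active electrodes. Acute 40-min exposure to 0.03-40 uM on DIV 13 or 15 rat cortical cultures, recorded at 37 C after 40-min baseline.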

[6] = CCTE_Shafer_MEA_acute_per_network_burst_spike_number_mean: CCTE's Neural Acute Assay for Average Number of Spikes in a Network Burst, Shafer Lab (AID 2284019);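 as to AC50: curve fitted for loss of signal so actives reduce spikes per network burst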
Summary of the method: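 Percent change from baseline in mean spikes per network burst, spikes detected at 8x rms noise. Each compound at 0.03-40 uM in at least three wells of rat cortical cultures, recorded 40 min before and 40 min during exposure.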

[7] = CCTE_Shafer_MEA_acute_per_network_burst_spike_number_std: CCTE's Neural Acute Assay for Standard Deviation of Number of Spikes in a Network Burst, Shafer Lab (AID 2284020);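 also: fitted for decrease in spike-number SD versus DMSO so actives lower it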
Summary of the method: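 Endpoint: percent change from 40 min baseline in standard deviation of spikes per network burst, after 40 min compound exposure (0.03-40 uM, 37 C). Cortical rat neurons on MEA at DIV 13 or 15; spikes detected at 8x rms noise, 300-5000 Hz band-pass.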

[8] = CCTE_Shafer_MEA_acute_per_network_burst_electrodes_number_mean: CCTE's Neural Acute Assay for Mean Number of Electrodes in a Network Burst, Shafer Lab (AID 2284021);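 also: curves fitted for decreases only so hits reduce electrodes per burst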
Summary of the method: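 Percent change from baseline in average electrode count per network burst, rat cortical cultures on 48-well MEAs; 40-min recordings each side of exposure, DIV 13 or 15; threshold 8x rms noise; DMSO as negative control.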

[9] = CCTE_Shafer_MEA_acute_network_burst_percentage: CCTE's Neural Acute Assay for Percentage of Network Bursts, Shafer Lab (AID 2284022);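 also: curves fitted for loss so actives lower network burst percentage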
Summary of the method: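 On DIV 13 or 15, at least three wells of rat cortical neurons per compound are dosed at 0.03-40 uM. Spontaneous firing is detected at 8x rms noise for 40 min before and after dosing at 37 C. The percent change in network-burst spike share is reported.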

[10] = CCTE_Shafer_MEA_acute_cross_correlation_area: CCTE's Neural Acute Assay for Area of Cross Correlation, Shafer Lab (AID 2284024);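 also: area under pooled inter-electrode spike cross-correlation near zero lag as percent change from own baseline; curves fitted for loss of cross-correlation area so actives lower synchrony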
Summary of the method: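 Extracellular recordings from cultured rat cortical neurons measure network synchrony as cross-correlation area; each well's post-compound value (0.03-40 uM, 40 min) is compared with its own 40 min baseline to give percent change.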

[11] = CCTE_Shafer_MEA_acute_cross_correlation_HWHM: CCTE's Neural Acute Assay for Cross Correlation at Half Width at Half Maximum, Shafer Lab (AID 2284026);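 also: percent change per well from pre-dose baseline in spike cross-correlogram half width; hits are a decrease in cross-correlogram half width relative to DMSO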
Summary of the method: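 Percent change in cross-correlogram half width at half maximum, narrower meaning more synchrony, was derived per well from paired 40-min recordings before and during exposure to 0.03-40 uM compound in rat cortical cultures at 37 C.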

[12] = CCTE_Shafer_MEA_acute_synchrony_index: CCTE's Neural Acute Assay for Synchrony, Shafer Lab (AID 2284027);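 also: network synchrony index of spontaneous spiking in primary rat cortical neurons on MEAs; fitted for loss of signal so actives lower synchrony relative to DMSO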
Summary of the method: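 The synchrony index is taken as percent change per well between a 40 min baseline and a 40 min recording with compound (0.03–40 uM), at 37C. Rat cortical cultures on multiwell MEAs at DIV 13 or 15, spike threshold 8× rms noise.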

[13] = CCTE_Deisenroth_AIME_384WELL_CTox_Active: Cytotoxicity Assessment (CTOX) in CCTE's 384-well Estrogen Receptor Transactivation Assay with AIME metabolic competence (metabolism positive), Deisenroth Lab (AID 2284037; active = hit-call score of the fitted dose curve at least 0.9, where 1 is the maximum;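 also: chemicals first conditioned 2 h by alginate-bound induced rat liver S9 before cells; activity means signal loss indicating cell death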)
Summary of the method: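 Cytotoxicity in VM7Luc4E2 breast cells, 24 hour, measured as protease-substrate fluorescence loss, after 2-hour metabolic conditioning with induced rat hepatic S9 in alginate microspheres. Concentrations 0.002 - 200 uM, 10 points, bidirectional fitting.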

[14] = CCTE_Deisenroth_AIME_384WELL_CTox_Inactive: Cytotoxicity Assessment (CTOX) in CCTE's 384-well Estrogen Receptor Transactivation Assay without AIME metabolic competence (metabolism negative), Deisenroth Lab (AID 2284039; active = hit-call score of the fitted dose curve at least 0.9, where 1 is the maximum;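 also: cell viability via live-cell protease substrate cleaved to fluorescent probe; cells exposed 24 h to medium preincubated 2 h with alginate-water beads without S9; loss of fluorescence signal means loss of viability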)
Summary of the method: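 Fluorescent protease-substrate viability readout after 24 h exposure of VM7Luc4E2 cells to conditioned medium. Chemicals (0.002–200 uM) first sat 2 h over alginate-water beads, no S9. Data fitted bidirectionally, loss of signal meaning viability loss.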

[15] = CCTE_Shafer_MEA_dev_firing_rate_mean: CCTE's Neural Network Formation Assay for Mean Firing Rate, Shafer Lab (AID 2284031);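 as to AC50: curve fitted for loss of firing so AC50 reflects decreased mean firing rate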
Summary of the method: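 Spike frequency (spikes/recording length, averaged over active electrodes) was recorded on days 5, 7, 9 and 12 and collapsed to AUC; rat cortical cultures received compound continuously over 12 days of network development.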

[16] = CCTE_Shafer_MEA_dev_per_burst_spike_percent: CCTE's Neural Network Formation Assay for Percent of Spikes in a Burst, Shafer Lab (AID 2284032);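 as to AC50: fitted as a decrease in burst spike percentage below DMSO baseline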
Summary of the method: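 Value is trapezoidal AUC over recordings on days 5, 7, 9 and 12 of the well-mean fraction of spikes falling in single-electrode bursts; rat cortical cultures exposed continuously from plating, treatment renewed DIV 5 and 9, fitted downward against DMSO.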

[17] = target: Estrogen receptor (Homo sapiens) (UniProt P03372); assay: CCTE_Deisenroth_AIME_96WELL_LUC_Active: CCTE's 96-well Estrogen Receptor Transactivation Assay with AIME metabolic competence (ERTA luciferase; metabolism positive), Deisenroth Lab (AID 2284023; active = hit-call score of the fitted dose curve at least 0.9, where 1 is the maximum)
Summary of the method: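 Metabolism-positive mode: induced rat hepatic S9 in alginate microspheres conditions test solutions (0.002 - 200 uM, 10 points) for 2 hours. VM7Luc4E2 ER luciferase reporter cells then exposed 24 h; positive-direction fit against 17beta-estradiol, n=4 typical.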

[18] = target: Estrogen receptor (Homo sapiens) (UniProt P03372); assay: CCTE_Deisenroth_AIME_96WELL_LUC_Inactive: CCTE's 96-well Estrogen Receptor Transactivation Assay without AIME metabolic competence (ERTA luciferase; metabolism negative), Deisenroth Lab (AID 2284025; active = hit-call score of the fitted dose curve at least 0.9, where 1 is the maximum)
Summary of the method: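 Metabolism-negative arm: chemicals (0.002–200 uM, 10 points) incubated 2 h with alginate-water microspheres, then medium moved onto VM7Luc4E2 cells for 24 h luciferase read-out. Positive direction vs 17beta-estradiol; n≥4 experiments.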

[19] = CCTE_Deisenroth_AIME_96WELL_CTox_Active: Cytotoxicity Assessment (CTOX) in CCTE's 96-well Estrogen Receptor Transactivation Assay with AIME metabolic competence (metabolism positive), Deisenroth Lab (AID 2284028; active = hit-call score of the fitted dose curve at least 0.9, where 1 is the maximum)
Summary of the method: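 Cytotoxicity in VM7Luc4E2 breast cells after 24 h exposure to medium from a 2 h metabolic pre-incubation with induced rat hepatic S9 in alginate microspheres; fluorescent live-cell protease readout, 10-point series 0.002–200 uM, n=4.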

[20] = CCTE_Deisenroth_AIME_96WELL_CTox_Inactive: Cytotoxicity Assessment (CTOX) in CCTE's 96-well Estrogen Receptor Transactivation Assay without AIME metabolic competence (metabolism negative), Deisenroth Lab (AID 2284029; active = hit-call score of the fitted dose curve at least 0.9, where 1 is the maximum)
Summary of the method: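 Metabolism-negative mode: alginate-water lids without rat S9, 2 h pre-incubation of 10-point series (0.002 - 200 uM). Conditioned medium on VM7Luc4E2 cells 24 h; loss of fluorescent live-cell protease signal marks cytotoxicity.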

Measured: AC50

Chain of Estrogen receptor (Homo sapiens) (P03372 whole entry, looked up): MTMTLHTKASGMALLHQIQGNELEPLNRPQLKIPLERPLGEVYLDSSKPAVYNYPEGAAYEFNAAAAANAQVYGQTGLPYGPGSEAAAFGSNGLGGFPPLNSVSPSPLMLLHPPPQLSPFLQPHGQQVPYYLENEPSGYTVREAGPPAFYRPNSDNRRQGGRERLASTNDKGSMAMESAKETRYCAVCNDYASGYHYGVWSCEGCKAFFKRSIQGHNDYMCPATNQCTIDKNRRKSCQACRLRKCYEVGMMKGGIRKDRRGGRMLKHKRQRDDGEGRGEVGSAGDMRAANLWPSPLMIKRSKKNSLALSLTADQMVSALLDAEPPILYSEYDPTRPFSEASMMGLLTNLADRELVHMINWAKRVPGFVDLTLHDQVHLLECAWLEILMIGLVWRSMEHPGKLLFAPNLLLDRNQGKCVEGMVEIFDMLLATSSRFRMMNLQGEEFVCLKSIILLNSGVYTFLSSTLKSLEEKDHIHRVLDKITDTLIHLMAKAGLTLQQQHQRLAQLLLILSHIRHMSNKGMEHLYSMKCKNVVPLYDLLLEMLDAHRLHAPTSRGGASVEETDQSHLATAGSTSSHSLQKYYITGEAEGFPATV

CNC(=O)O/N=C/C(C)(C)S(C)=O (stereo not drawn)
inactive: [1]

CCOP(=S)(OCC)SCSP(=S)(OCC)OCC
inactive: [2] | [3] | [4] | [5] | [6] | [10] | [13] | [14]
active: [7] 20 µM | [8] 11.8 µM | [9] 27 µM | [11] 32.7 µM | [12] 24.4 µM | [1] 13.4 µM

ClC1(Cl)C2(Cl)C3(Cl)C4(Cl)C(Cl)(Cl)C5(Cl)C3(Cl)C1(Cl)C5(Cl)C24Cl (stereo not drawn)
active: [16] 3.9 µM
not listed: [1] | [13] | [14] | [17] | [18] | [19] | [20]
inactive: all other assays above

O=C(OC1CCCCC1)c1ccccc1C(=O)OC1CCCCC1
inactive: [19] | [20]
active: [17] 20.5 µM | [18] 10.1 µM

CC(C)(C)c1cc(O)ccc1O
active: [7] 20 µM | [11] 29.3 µM | [12] 29.9 µM | [1] 0.000221 µM | [16] 10 µM | [13] 137 µM | [14] 100 µM
not listed: [17] | [18] | [19] | [20]
inactive: all other assays above

O=C1C2(Cl)C3(Cl)C4(Cl)C(Cl)(Cl)C5(Cl)C3(Cl)C1(Cl)C5(Cl)C24Cl (stereo not drawn)
active: [2] 9.11 µM | [3] 9.36 µM | [5] 32.5 µM | [7] 9.39 µM | [11] 7.01 µM | [12] 20 µM | [15] 3.94 µM | [16] 4.18 µM
inactive: [4] | [6] | [8] | [9] | [10]

O=C(O)C(F)(F)C(F)(F)C(F)(F)C(F)(F)C(F)(F)C(F)(F)C(F)(F)C(F)(F)C(F)(F)C(F)(F)F
active: [2] 20 µM | [3] 5.97 µM
not listed: [1] | [13] | [14] | [17] | [18] | [19] | [20]
inactive: all other assays above

COP(=O)(OC)OC
inactive: [1]

CC(C)(C)CC(C)(C)c1ccc(O)cc1
inactive: [2] | [3] | [5] | [6] | [7] | [8] | [9] | [10] | [12]
active: [4] 5 µM | [11] 36.4 µM

CC(C)OC(=O)Nc1ccccc1
active: [1] 17 µM

O=C(Nc1ccc2[nH]ccc2c1)c1cc2cc(F)ccc2n1Cc1cccc(F)c1
inactive: [2] | [3] | [5] | [6] | [7] | [8] | [9] | [10] | [11] | [12]
active: [4] 4.2 µM

CCOC(=O)Nc1cccc(OC(=O)Nc2ccccc2)c1
inactive: [1]

CCCCCCCCc1ccc(O)cc1
active: [4] 5 µM | [5] 20 µM | [9] 3.39 µM | [11] 9.18 µM | [12] 20 µM
inactive: [2] | [3] | [6] | [7] | [8] | [10]

CCC(=O)C(CC(C)N(C)C)(c1ccccc1)c1ccccc1 (stereo not drawn)
active: [2] 0.208 µM | [10] 0.062 µM | [15] 3.42 µM | [16] 7.25 µM
inactive: [3] | [4] | [5] | [6] | [7] | [8] | [9] | [12]

C[C@]12CCC(=O)C[C@@H]1CC[C@@H]1[C@@H]2CC[C@]2(C)[C@@H](O)CC[C@@H]12
active: [5] 31.1 µM | [11] 33.3 µM | [12] 30.7 µM
inactive: [2] | [3] | [4] | [6] | [7] | [8] | [9] | [10]

O=C(O)C(Cl)(Cl)Cl
inactive: [2] | [3] | [4] | [5] | [6] | [7] | [8] | [9] | [11] | [12]

CC(=O)[O][Hg][c]1ccccc1
inactive: [3] | [5]
active: [2] 29.5 µM | [4] 0.941 µM | [6] 0.331 µM | [7] 0.844 µM | [8] 0.561 µM | [9] 1.3 µM | [10] 0.713 µM | [11] 33.9 µM | [12] 2.02 µM | [15] 0.00554 µM | [16] 0.0114 µM | [13] 66.1 µM | [14] 46.3 µM
